# Test results published in the supplement of paper PMC10849652.
# The full data set covers some 7,900 targets. This sample favours those with a hit. About 0.6% of all pairs of compound and target were hits. Unmarked numbers belong to inactive results.
# Legend:
# Experiment in all cases: log2 fold change, soluble protein after heating vs DMSO (PISA); higher = thermal stabilisation; K562 cells, 10 uM, 30 min; active = over 0.2 and 3.5 SD of the protein, either way, in both replicates (recomputed)
# [1] = compound: CC1=C(C=C(C=C1)NC(=O)C2=CC(=CC=C2)N(C)C)NC(=O)C3=CC=C(C=C3)O
# In short: (§1)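 K562 cells at 2×10^6 cells/mL were given 10 μM compound for 30 min. Aliquots then went through 3 min of heating across 48°C-58°C, were pooled, and were extracted in PBS with 0.5% NP-40 at 4°C, and the supernatant after 21,000xg for 90 min was quantified by TMTpro 16plex LC-MS/MS with channel sums equalised. Thermal stability relative to control samples, from duplicates, is given as log2 fold change.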
# [2] = compound: CC1=CC=C(C=C1)SC2=C3C=C(SC3=CN=C2)C(=O)N
# In short: as §1
# [3] = compound: CC1=NC(=CC=C1)C2=C(N=C(N2)C(C)(C)C)C3=CC4=NC=CN=C4C=C3
# In short: as §1
# Nexturastat A = compound: CCCCN(Cc1ccc(C(=O)NO)cc1)C(=O)Nc1ccccc1 [Nexturastat A]
# In short: as §1
# vemurafenib = compound: CCCS(=O)(=O)Nc1ccc(F)c(C(=O)c2c[nH]c3ncc(-c4ccc(Cl)cc4)cc23)c1F [vemurafenib]
# In short: as §1
# [4] = compound: CCCS(=O)(=O)Nc1ccc(F)c(C(=O)c2c[nH]c3ncc(Cl)cc23)c1F
# In short: as §1
# [5] = compound: CCCc1cc(C)[nH]c(=O)c1CNC(=O)c1cc(-c2ccnc(N3CCN(C)CC3)c2)cc2c1cnn2C(C)C
# In short: as §1
# givinostat = compound: CCN(CC)Cc1ccc2cc(COC(=O)Nc3ccc(C(=O)NO)cc3)ccc2c1 [givinostat]
# In short: as §1
# barasertib = compound: CCN(CCCOc1ccc2c(Nc3cc(CC(=O)Nc4cccc(F)c4)[nH]n3)ncnc2c1)CCOP(=O)(O)O [barasertib]
# In short: as §1
# [6] = compound: CC[C@@H]1C(=O)N(C)c2cnc(Nc3ccc(C(=O)NC4CCN(C)CC4)cc3OC)nc2N1C1CCCC1
# In short: as §1
# volasertib = compound: CC[C@@H]1C(=O)N(C)c2cnc(Nc3ccc(C(=O)N[C@H]4CC[C@H](N5CCN(CC6CC6)CC5)CC4)cc3OC)nc2N1C(C)C [volasertib]
# In short: as §1
# epoxomicin = compound: CC[C@H](C)[C@@H](C(=O)N[C@@H]([C@@H](C)O)C(=O)N[C@@H](CC(C)C)C(=O)[C@]1(CO1)C)NC(=O)[C@H]([C@@H](C)CC)N(C)C(=O)C [epoxomicin]
# In short: as §1
# [7] = compound: CCn1c(C(=O)N(C2CC2)C2CC2)cc2c3c(ncn3C)c(Nc3cc(C)n(C)n3)nc21
# In short: as §1
# [8] = compound: CN(C)CC(=O)Nc1ccc2[nH]c(=O)c3ccccc3c2c1
# In short: as §1
# rosiglitazone = compound: CN(CCOC1=CC=C(C=C1)C[C@H]2C(=O)NC(=O)S2)C3=CC=CC=N3 (racemic) [rosiglitazone]
# In short: as §1
# [9] = compound: CN1C2=C(C3=C1C(=O)N(N=C3)CC4=CC(=CC=C4)N)SC(=C2)S(=O)C
# In short: as §1
# [10] = compound: CC1=C(C=C(C=C1)NC(=O)C2=CC(=CC=C2)C(C)(C)C#N)NC3=CC4=C(C=C3)N=CN(C4=O)C
# In short: as §1
# [11] = compound: CC[C@H](C)N1C=C(C2=C(C=C(C=C21)C3=CN=C(C=C3)N4CCNCC4)C(=O)NCC5=C(C=C(NC5=O)C)C)C
# In short: as §1
# [12] = compound: CCn1cc(-c2ccnc3[nH]c(-c4cccc(CN(C)C)c4)cc23)c(-c2ccc(NC(=O)N(C)C)cc2)n1
# In short: as §1
# [13] = compound: CN1CCC(CNc2ccc3ncc(-c4cccc(OC(F)(F)F)c4)n3n2)CC1
# In short: as §1
# Sequence of UniProt Q96SL8 (Q96SL8 whole entry, looked up): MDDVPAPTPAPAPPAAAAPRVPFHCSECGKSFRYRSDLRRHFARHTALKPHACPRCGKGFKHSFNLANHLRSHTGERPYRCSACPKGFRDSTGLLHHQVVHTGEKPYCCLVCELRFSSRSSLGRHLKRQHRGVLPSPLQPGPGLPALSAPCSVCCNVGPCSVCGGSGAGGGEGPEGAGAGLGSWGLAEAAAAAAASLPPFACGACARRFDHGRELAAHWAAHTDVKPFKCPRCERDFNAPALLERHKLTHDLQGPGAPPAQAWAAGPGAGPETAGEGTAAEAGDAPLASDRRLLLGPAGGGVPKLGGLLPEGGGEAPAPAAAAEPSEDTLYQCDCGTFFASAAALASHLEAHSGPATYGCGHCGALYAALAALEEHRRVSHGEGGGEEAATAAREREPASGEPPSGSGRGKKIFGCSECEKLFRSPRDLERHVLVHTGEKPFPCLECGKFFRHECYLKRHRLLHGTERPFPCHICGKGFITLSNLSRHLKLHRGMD
# Sequence of UniProt Q14956 (Q14956 whole entry, looked up): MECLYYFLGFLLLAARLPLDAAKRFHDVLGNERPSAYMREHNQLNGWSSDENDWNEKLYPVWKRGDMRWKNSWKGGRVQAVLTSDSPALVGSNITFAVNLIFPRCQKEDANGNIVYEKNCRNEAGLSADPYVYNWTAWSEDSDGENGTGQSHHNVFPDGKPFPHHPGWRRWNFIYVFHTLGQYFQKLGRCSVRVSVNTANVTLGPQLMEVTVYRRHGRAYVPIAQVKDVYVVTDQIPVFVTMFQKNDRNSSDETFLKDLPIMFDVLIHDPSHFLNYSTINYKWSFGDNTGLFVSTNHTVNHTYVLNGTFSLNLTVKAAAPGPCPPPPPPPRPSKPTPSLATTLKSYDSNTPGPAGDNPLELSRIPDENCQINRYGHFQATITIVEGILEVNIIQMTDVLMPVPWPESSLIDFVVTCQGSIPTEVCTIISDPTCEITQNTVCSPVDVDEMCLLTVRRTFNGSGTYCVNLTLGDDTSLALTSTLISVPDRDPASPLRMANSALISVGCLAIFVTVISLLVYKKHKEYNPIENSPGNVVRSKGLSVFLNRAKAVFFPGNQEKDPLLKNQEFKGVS
# Sequence of UniProt Q70Z53 (Q70Z53 whole entry, looked up): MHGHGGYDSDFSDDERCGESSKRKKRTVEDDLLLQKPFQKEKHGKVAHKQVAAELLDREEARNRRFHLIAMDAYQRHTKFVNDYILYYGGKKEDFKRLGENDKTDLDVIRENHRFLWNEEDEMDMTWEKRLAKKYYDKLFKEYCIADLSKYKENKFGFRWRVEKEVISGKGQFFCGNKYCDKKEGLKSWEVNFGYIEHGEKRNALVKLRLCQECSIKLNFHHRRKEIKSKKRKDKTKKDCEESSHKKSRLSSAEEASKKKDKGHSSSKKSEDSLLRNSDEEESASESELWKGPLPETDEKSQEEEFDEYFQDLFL
# Sequence of UniProt Q8IVP5 (Q8IVP5 whole entry, looked up): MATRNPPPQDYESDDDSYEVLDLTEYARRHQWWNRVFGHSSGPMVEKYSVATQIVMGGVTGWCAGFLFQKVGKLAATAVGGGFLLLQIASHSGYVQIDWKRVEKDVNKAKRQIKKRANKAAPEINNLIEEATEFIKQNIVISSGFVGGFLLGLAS
# Sequence of UniProt P21695 (P21695 whole entry, looked up): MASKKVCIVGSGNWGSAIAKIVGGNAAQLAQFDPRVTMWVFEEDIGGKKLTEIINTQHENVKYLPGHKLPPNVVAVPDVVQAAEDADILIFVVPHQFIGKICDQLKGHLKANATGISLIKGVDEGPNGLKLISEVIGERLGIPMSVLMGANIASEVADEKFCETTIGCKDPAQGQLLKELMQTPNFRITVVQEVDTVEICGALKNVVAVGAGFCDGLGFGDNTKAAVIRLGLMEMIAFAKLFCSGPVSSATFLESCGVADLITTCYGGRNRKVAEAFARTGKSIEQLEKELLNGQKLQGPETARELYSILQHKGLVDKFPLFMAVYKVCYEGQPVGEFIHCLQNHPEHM
# Sequence of UniProt Q969S8 (Q969S8 whole entry, looked up): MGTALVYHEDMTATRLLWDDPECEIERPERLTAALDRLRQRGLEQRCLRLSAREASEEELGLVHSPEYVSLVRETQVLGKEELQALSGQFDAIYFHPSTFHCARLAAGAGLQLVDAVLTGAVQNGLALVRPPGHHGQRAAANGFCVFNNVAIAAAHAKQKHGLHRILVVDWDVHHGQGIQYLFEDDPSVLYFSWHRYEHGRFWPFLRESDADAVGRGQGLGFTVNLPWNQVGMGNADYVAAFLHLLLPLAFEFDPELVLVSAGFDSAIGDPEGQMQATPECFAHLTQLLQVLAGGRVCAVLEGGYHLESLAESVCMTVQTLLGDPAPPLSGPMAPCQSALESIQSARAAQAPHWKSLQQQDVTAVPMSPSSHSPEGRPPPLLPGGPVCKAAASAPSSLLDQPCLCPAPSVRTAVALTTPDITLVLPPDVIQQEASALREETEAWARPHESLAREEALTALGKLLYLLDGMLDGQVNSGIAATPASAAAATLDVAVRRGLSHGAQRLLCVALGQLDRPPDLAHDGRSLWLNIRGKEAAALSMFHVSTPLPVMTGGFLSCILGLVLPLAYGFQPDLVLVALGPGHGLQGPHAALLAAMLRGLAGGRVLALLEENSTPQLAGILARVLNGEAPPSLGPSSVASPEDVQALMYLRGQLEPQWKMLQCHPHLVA
# Sequence of UniProt Q92664 (Q92664 whole entry, looked up): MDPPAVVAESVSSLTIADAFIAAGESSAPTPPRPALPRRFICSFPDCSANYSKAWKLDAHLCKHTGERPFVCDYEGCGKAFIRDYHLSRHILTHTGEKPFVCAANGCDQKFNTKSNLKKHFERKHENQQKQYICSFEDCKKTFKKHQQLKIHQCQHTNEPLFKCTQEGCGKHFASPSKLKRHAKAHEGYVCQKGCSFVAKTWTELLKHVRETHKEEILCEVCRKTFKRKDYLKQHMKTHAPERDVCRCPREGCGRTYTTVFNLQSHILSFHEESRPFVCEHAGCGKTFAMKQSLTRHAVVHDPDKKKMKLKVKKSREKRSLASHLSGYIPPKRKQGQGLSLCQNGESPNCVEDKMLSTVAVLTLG
# Sequence of UniProt Q9BYC5 (Q9BYC5 whole entry, looked up): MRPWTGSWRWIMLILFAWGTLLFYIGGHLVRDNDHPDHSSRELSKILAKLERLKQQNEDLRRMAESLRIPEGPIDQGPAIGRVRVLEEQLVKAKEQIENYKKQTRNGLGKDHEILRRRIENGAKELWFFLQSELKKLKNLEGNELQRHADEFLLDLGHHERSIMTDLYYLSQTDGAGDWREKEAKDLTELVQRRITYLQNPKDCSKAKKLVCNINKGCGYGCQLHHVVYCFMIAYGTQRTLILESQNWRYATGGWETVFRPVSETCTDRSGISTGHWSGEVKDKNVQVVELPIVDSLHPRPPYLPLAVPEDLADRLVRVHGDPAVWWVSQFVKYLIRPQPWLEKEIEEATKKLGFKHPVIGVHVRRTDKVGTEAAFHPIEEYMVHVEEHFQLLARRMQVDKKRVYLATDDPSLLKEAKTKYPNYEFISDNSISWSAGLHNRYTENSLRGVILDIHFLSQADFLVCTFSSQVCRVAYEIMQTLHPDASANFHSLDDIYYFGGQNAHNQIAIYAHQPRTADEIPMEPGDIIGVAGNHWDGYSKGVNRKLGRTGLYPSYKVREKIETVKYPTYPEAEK
# Sequence of UniProt A6NDN3 (A6NDN3 whole entry, looked up): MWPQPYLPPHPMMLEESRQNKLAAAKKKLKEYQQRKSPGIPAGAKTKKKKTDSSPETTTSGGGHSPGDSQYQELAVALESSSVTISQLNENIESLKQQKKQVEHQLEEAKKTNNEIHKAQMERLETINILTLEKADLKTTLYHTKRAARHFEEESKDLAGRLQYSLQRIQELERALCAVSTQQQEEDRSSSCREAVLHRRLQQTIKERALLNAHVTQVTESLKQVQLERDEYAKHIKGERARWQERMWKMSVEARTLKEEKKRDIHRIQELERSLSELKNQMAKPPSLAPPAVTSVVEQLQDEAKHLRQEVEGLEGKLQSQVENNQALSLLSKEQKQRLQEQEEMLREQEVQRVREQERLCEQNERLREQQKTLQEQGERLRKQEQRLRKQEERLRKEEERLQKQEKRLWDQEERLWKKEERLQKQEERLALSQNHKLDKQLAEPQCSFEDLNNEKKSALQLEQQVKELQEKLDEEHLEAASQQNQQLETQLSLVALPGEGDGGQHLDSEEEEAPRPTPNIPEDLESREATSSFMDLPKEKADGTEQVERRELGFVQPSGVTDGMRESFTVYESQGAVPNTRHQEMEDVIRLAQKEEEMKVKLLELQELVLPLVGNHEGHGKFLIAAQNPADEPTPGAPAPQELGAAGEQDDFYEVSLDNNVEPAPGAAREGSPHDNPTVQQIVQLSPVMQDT
# Sequence of UniProt P02679 (P02679 whole entry, looked up): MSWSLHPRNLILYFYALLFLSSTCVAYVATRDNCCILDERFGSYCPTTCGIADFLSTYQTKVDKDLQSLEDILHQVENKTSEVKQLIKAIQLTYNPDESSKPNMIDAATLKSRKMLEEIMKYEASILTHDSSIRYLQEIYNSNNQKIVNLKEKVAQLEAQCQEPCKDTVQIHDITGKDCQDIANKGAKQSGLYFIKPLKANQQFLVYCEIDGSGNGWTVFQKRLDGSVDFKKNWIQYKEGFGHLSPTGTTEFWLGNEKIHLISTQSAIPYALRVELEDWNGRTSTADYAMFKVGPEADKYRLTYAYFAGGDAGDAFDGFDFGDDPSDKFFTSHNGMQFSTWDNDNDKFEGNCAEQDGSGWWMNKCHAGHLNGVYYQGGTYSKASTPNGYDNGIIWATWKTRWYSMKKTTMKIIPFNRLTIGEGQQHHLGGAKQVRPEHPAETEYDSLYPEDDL
Target,log2 fold change [1],log2 fold change [2],log2 fold change [3],log2 fold change (Nexturastat A),log2 fold change (vemurafenib),log2 fold change [4],log2 fold change [5],log2 fold change (givinostat),log2 fold change (barasertib),log2 fold change [6],log2 fold change (volasertib),log2 fold change (epoxomicin),log2 fold change [7],log2 fold change [8],log2 fold change (rosiglitazone),log2 fold change [9],log2 fold change [10],log2 fold change [11],log2 fold change [12],log2 fold change [13]
GBE1 (UniProt Q04446),0.08,0.128,0.014,0,0.162,0.065,0.005,0.038,0.109,0.042,-0.61 (active),0.168,0.016,0.058,-0.128,0.071,,,,
FUT8 (UniProt Q9BYC5),-0.047,,0.037,0.064,-0.417,,0.048,-0.048,-0.014,-0.327 (active),,0.002,0.08,0.175,-0.001,-0.04,-0.05,-0.042,0.06,-0.057
FASTKD1 (UniProt Q53R41),-0.138,,0.017,0.013,0.065,,,0.156,0.096,-0.023,,0.155,-0.151,0.064,0.014,0.072,-0.066,-0.088,0.051,-0.188
FGG (UniProt P02679),0.067,-0.093,,,,-0.214,,,,,-0.042,,,,,,,,0.035,0.137
FAT2 (UniProt Q9NYQ8),-0.035,-0.113,-0.114,0.456,-0.002,0.009,-0.333,0.119,0.069,0.011,0.029,-0.047,-0.183,-0.06,-0.27,-0.023,,,-0.023,0.109
IDH3A isoform 2 (UniProt P50213),,,-0.083,,,,,0.175,-0.012,,,,-0.14,,0.003,,,-0.056,,
GTF3A (UniProt Q92664),,0.09,0.125,-0.054,-0.075,0.078,-0.035,-0.048,-0.053,-0.128,-0.028,-0.101,-0.024,0.049,0.071,0.016,0.074,0.074,-0.263,-0.447 (active)
HSPA2 (UniProt P54652),0.046,,-0.039,,,,0.057,0.13,-0.004,,,,-0.012,,0.02,,-0.109,-0.014,,
HNRNPUL1 (UniProt M0R247),,-0.148,-0.075,,,-0.15,,0.001,,-0.072,0.16,,0.121,,,0.21,-0.059,-0.101,,
FMR1 (UniProt Q06787),0.036,-0.066,-0.163,,,-0.094,-0.068,-0.203,,-0.068,-0.173,,0.178,,,,-0.023,,0.088,0.279
GPNMB (UniProt Q14956),,,,1.64 (active),,,,0.671,,0.206,,-0.191,0.149,,,,,,,
GPD1 (UniProt P21695),-0.046,0.021,,0.653 (active),0.02,-0.042,-0.34,0.514,0.062,,-0.161,-0.205,-0.23,-0.045,0.027,-0.126,0.011,0,-0.011,-0.183
FRA10AC1 isoform 3 (UniProt Q70Z53),,0.04,0.041,-0.096,0.104,0.001,-0.001,0.052,-0.002,-0.086,-0.613 (active),0.041,-0.058,-0.013,0.115,0.093,-0.068,-0.034,0.025,0.057
HDAC10 (UniProt Q969S8),0.027,-0.001,,,0.231,0.046,0.056,0.153,-0.117,-0.113,-0.041,,-0.005,0.224,0.12,-0.107,,0.028,-0.179,0.055
FUNDC1 (UniProt Q8IVP5),,0.118,,,,-0.013,-0.285,,0.052,,0.078,,,,-0.13,,0.007,,,
GOLGA6B (UniProt A6NDN3),,,0.033,-0.099,0.882 (active),,-0.113,0.002,0.011,,,-0.061,0.07,0.327,0.084,,-0.035,-0.579 (active),-0.185,0.067
H3-3A (UniProt P84243),,0.078,,,0.149,0.102,0.118,0.267,0.101,-0.083,-0.239,,-0.123,-0.083,0.076,0.045,-0.205,0.147,,
FIZ1 (UniProt Q96SL8),,,-0.047,0.102,0.13,,-0.022,,,0.169,,-0.071,,-0.06,,0.138,-0.164,0.088,-0.125,0.024
